# Reference: PubChem BioAssay (NCATS)
# Results filed as inconclusive are left out. Where a call stands in place of a potency, no number is given. Activity calls are given as the source filed them. Calls come from the whole dose curve; as a rule, active = well fitted curve in the direction sought with a large enough effect; inconclusive = small, poorly fitted or top-dose-only effect, or another doubt; inactive = no such curve, though single readings can be large; an effect the other way counts as inactive or inconclusive. Residues, ends and D or L forms follow the SMILES beside them. *: point of attachment. Cbz = O=C(OCc1ccccc1)*
# How the values were obtained:
# [1] = Counterscreen for APE1 Inhibitors: Fluorescent Dye Displacement Validation Assay (AID 1707)
# How it was run: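 Assay buffer: Tris-HCl pH7.5 with 50mM NaCl, 2 mM MgCl2, 0.01% Tween-20. Dye 250 nM, duplex 50 nM final. Readout: decrease in ThO endpoint fluorescence, 480 nm excitation, 540 nm emission.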
# [2] = biological target: DNA repair nuclease/redox regulator APEX1 (Homo sapiens) (UniProt P27695); experiment: qHTS Validation Assay for Inhibitors of the Human Apurinic/apyrimidinic Endonuclease 1 (APE1) (AID 1705;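 note: TAMRA fluorescence gain over two minutes as APE1 cuts a quenched THF abasic duplex; series mostly up to about 57 µM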)
# Sequence of DNA repair nuclease/redox regulator APEX1 (Homo sapiens) (P27695 whole entry, looked up): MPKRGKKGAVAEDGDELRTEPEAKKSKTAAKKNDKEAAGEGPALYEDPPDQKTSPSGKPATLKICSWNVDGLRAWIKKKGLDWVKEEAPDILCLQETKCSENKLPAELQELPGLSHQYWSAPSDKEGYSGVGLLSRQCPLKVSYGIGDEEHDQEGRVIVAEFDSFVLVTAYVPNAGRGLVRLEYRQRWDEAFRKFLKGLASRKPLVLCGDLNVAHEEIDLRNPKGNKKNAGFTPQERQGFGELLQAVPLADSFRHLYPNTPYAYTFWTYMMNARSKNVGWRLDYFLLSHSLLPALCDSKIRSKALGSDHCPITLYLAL
# How it was run: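 Activity read as rising fluorescence (598 nm emission, 525 nm excitation) from incision of a TAMRA/BHQ-2 duplex carrying a THF abasic site (50 nM). Compound and enzyme sat 15 min at RT before substrate start; signal change between first and third 60-s reads.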
# [3] = qHTS for differential inhibitors of proliferation of Plasmodium falciparum line 7G8 (AID 1815);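 note: parasite growth measured after three days of incubation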; note: potency is the fitted concentration of half-maximal effect
# [4] = qHTS for differential inhibitors of proliferation of Plasmodium falciparum line GB4 (AID 1816); settings: Potency: Plasmodium falciparum GB4 proliferation inhibition;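 note: parasite growth measured after 72 h incubation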; note: potency is the fitted concentration of half-maximal effect
# [5] = biological target: Endonuclease 4 (Escherichia coli (strain K12)) (UniProt P0A6C1); experiment: Counterscreen for APE1 Inhibitors: qHTS Validation Assay for Inhibitors of Endonuclease IV (AID 1708)
# How it was run: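 Cleavage of a quenched abasic-site DNA duplex (50 nM, 5'-TAMRA, 3'-BHQ-2) by 2 nM enzyme is followed as fluorescence increase. Compounds are preincubated with enzyme 15 min at room temperature before substrate addition.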
# [6] = qHTS for differential inhibitors of proliferation of Plasmodium falciparum line 3D7 (AID 1876); note: potency is the fitted concentration of half-maximal effect
# [7] = biological target: alpha-glucosidase (Oryza sativa, rice) (UniProt Q653V4); experiment: Counterscreen for Glucocerebrosidase Inhibitors: qHTS Assay for Rice alpha-Glucosidase at pH 5.0 (AID 997)
# How it was run: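 Rice alpha-glucosidase (4 nM final) with 400 uM 4-methylumbelliferyl-alpha-D-glucopyranoside in citrate buffer pH 5.0, 20 min at room temperature, stopped at pH 10; fluorescence 365/440 nm, compounds 0.7 nM–77 uM, AC50 from Hill fits.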
Compound,Potency [1],Potency [2],Potency [3],Potency [4],Potency [5],Potency [6],outcome [7]
COc1cc([C@@H]2c3cc4c(cc3[C@H](O)C3COC(=O)[C@@H]32)OCO4)cc(OC)c1OC (some centres undefined),inactive,,,,,,
Cc1ccccc1/C=C/C1=NCCN1,inactive,inactive,8.91 µM (active),11.2 µM (active),,,
COc1ccc2c(c1)CCC1C2CC[C@@]2(C)C1CC[C@@H]2NCCCCCCN1C(=O)C=CC1=O (some centres undefined),inactive,inactive,inactive,inactive,inactive,inactive,
O=C1Nc2ccc(I)cc2/C1=C/c1cc(Br)c(O)c(Br)c1,inactive,,8.91 µM (active),14.1 µM (active),inactive,14.1 µM (active),inactive
O=c1ccc2c(OCCCCc3ccccc3)c3ccoc3cc2o1,inactive,inactive,,11.2 µM (active),,,inactive
COc1ccc(NC(=O)c2ccc(-c3ccc(-c4noc(C)n4)cc3C)cc2)cc1N1CCN(C)CC1,inactive,inactive,4.47 µM (active),3.98 µM (active),inactive,2.82 µM (active),inactive
NC(=Nc1ccccc1)NC(=O)c1nc(Cl)c(N)nc1N,inactive,inactive,8.91 µM (active),12.6 µM (active),,3.55 µM (active),inactive
CCCCCCCC/C=C\CCCCCCCC(=O)NCCc1ccc(O)c(O)c1,,inactive,7.08 µM (active),11.2 µM (active),,8.91 µM (active),
N#CC(=C(\N)Sc1ccccc1N)/C(C#N)=C(/N)Sc1ccccc1N,inactive,inactive,2.51 µM (active),4.47 µM (active),inactive,3.98 µM (active),
CC(C)(C)c1cc(/C=C(\C#N)C(N)=S)cc(C(C)(C)C)c1O,inactive,,7.94 µM (active),7.94 µM (active),inactive,4.47 µM (active),
CCCC(=O)NCCc1c2n(c3ccc(OC)cc13)CCCc1ccccc1-2,inactive,inactive,3.55 µM (active),11.2 µM (active),,,
COc1ccc2c(c1)c(CC(=O)O)c(C)n2C(=O)c1ccccc1,inactive,inactive,inactive,inactive,inactive,inactive,inactive
CCCCC[C@H](CC(=O)NO)C(=O)N[C@H](C(=O)N1CCC[C@H]1CO)C(C)C,inactive,,2.24 µM (active),2 µM (active),inactive,1.78 µM (active),
O=C(O)c1ccccc1Nc1cccc(OCc2ccc3ccccc3n2)c1,inactive,inactive,,,inactive,inactive,inactive
CC(/C=C/c1cccc(Oc2ccc(F)cc2)c1)N(O)C(N)=O (centres undefined),inactive,inactive,,,,,
NC(N)=N[C@@H](CCC(=O)O)C(=O)O,inactive,inactive,inactive,inactive,,inactive,
CC(C)[C@H](NC(=O)OCc1ccccc1)C(=O)N[C@H](C=O)Cc1ccccc1 (Cbz-Val-Phe-aldehyde),inactive,inactive,7.08 µM (active),4.47 µM (active),,2.82 µM (active),inactive
CC(=O)[C@H]1CCC2C3CC=C4C[C@@H](OS(=O)(=O)O)CC[C@]4(C)C3CC[C@@]21C (some centres undefined),inactive,inactive,inactive,inactive,inactive,inactive,
CC(C)(C)NCC(O)COc1cccc2[nH]c(=O)[nH]c12 (centres undefined),inactive,inactive,inactive,inactive,,inactive,
Nc1ncnc2c1c(-c1ccc(Oc3ccccc3)cc1)cn2C1CCCC1,inactive,,4.47 µM (active),2.51 µM (active),,10 µM (active),inactive
NCC(O)C1CCCCCCC1 (centres undefined),inactive,inactive,12.6 µM (active),5.62 µM (active),,inactive,
